Screening data (PubChem)
FBPA Giardia inh: blocks Giardia fructose-bisphosphate aldolase activity; purified Giardia FBPA; Potency, µM (top dose mostly 59.6 µM), without a hit: at the highest dose activity, negative = inhibition, most hits filed as inhibitors; 0.71% of 290,000 active; AID 2451; A8B2U2; active means well fitted inhibition curve with a large enough effect; inconclusive means small, poorly fitted or top-dose-only effect, or effect the other way; further: nearly all actives have a fitted effect of over 55% in size
Target sequence (A8B2U2 whole entry, looked up): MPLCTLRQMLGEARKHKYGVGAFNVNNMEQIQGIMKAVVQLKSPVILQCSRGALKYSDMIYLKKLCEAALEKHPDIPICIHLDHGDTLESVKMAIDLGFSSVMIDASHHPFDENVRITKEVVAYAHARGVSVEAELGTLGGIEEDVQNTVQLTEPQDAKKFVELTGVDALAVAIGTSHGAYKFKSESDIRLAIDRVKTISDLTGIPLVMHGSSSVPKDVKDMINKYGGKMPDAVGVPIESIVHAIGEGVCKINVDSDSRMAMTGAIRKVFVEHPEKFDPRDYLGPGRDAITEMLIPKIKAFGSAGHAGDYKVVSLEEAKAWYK
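40 nM FBPA preincubated 10 min at RT with compound (up to 57.5 uM final), then substrate plus GAPDH/TPI/NAD/arsenate coupling and diaphorase/resazurin added. Fluorescence read after 20 min at RT, 525/598 nm.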
FMDV antiviral: blocks foot and mouth disease virus | FMDV antiviral cell-based qHTS | Potency, µM (series often up to 57.9 µM), without a hit: at the highest dose activity change, negative = inhibition, most hits filed as inhibitors | 1.2% of 410,000 active | AID 1159524; calls by dose curve; tested in HEK293T cells; further: read-out not given here; nearly all actives have a fitted effect of over 45% in size
Vaccinia mCherry: vaccinia inhibition (mCherry reporter) | Vaccinia virus mCherry reporter infection, fluorescence | Potency, µM (highest dose often 36.5 µM), for inactives: top-dose activity change, negative = inhibition, most hits filed as inhibitors | 0.63% of 310,000 active | AID 720579; calls by dose curve; tested in A549 cells; further: nearly all actives have a fitted effect of over 35% in size
VACV Venus inh: inhibitors of vaccinia virus (Venus reporter). Vaccinia virus Venus reporter expression, fluorescence. Potency, µM (titrated, usually from 36.5 µM), inactives show top-dose activity change, negative = inhibition, actives largely listed as inhibitors. 0.46% of 330,000 active. AID 720580; calls by dose curve; tested in A549 cells; further: nearly all actives have a fitted effect of over 30% in size
Active calls of the source: *; i = inactive; ? = inconclusive; . = no result given; [ ] = another dose, or the depositor's remark. The list is not random: actives were taken first. Their share in the collection is about 2.2%. On the % scale 0 is the no-effect control and ±100 the full control effect; potency means the concentration at half of the fitted maximal effect.

SMILES	FBPA Giardia inh	FMDV antiviral	Vaccinia mCherry	VACV Venus inh
COc1cccc(-c2cnc(-c3ccncc3)nc2C2CCN(C(=O)Cc3csc(C)n3)CC2)c1	.	-17%	-13%	-9%
c1ccc(CNCCCNCCCCNCCCNCc2ccccc2)cc1	.	-9%	13µM*	13µM*
CCC(=O)Nc1ccc(C=C(C(C)=O)C(C)=O)cc1	3%	20µM*	.	.
Nc1nc(NCc2ccc(Cl)cc2Cl)c2[nH]cnc2n1	.	.	-8%	-20%
O=C(Nc1ccc(OCC(F)(F)C(F)F)c(C(F)(F)F)c1)c1ccccc1O	5%	?	?	10µM*
COc1cc(OC)c(/C=C/c2cc(/C=C/c3c(OC)cc(OC)cc3OC)[n+](C)c3ccccc23)c(OC)c1	.	.	?	-7%
Cn1cnc([N+](=O)[O-])c1Oc1cccc(O)c1	6%	40µM*	?	?
CCCN1CNc2c(c(=O)[nH]c(=S)n2CCc2ccc(C)cc2C)C1	.	.	i	-12%
COc1ccc(C(=O)NCCN2Cc3ccccc3OC(c3ccsc3)C2)c(OC)n1 (stereo not drawn)	.	-10%	-8%	10%
COc1cc(N2C(=O)C=CC2=O)ccc1N1C(=O)C=CC1=O	.	32µM*	-30%	?
CCN(CC)S(=O)(=O)c1ccc(N/N=C/c2cc(OC)ccc2O)nc1	3%	-24%	2µM*	?
c1ccc(Nc2nc(-c3ccccc3)c(-c3ccccc3)s2)cc1	.	.	-13%	-15%
COc1cc2[nH]c(=O)n(CCCCCC(=O)N3CCN(c4cccc(C(F)(F)F)c4)CC3)c(=O)c2cc1OC	.	22µM*	?	?
COc1ccccc1CN1CCOc2ccc(CN3CCCCC3CO)cc2C1 (stereo not drawn)	.	-3%	-24%	-26%
COc1ccc(CC(=O)N2CCc3cc(OC)c(OC)cc3C2COc2ccc(F)cc2)cc1 (stereo not drawn)	.	-16%	-2%	-5%
O=C(Nc1ncnc2nc[nH]c12)c1ccccc1	.	.	-8%	-13%
O=C(Nc1ccc(Br)cc1)c1cccc(N2C(=O)C3C4CCC(C4)C3C2=O)c1 (stereo not drawn)	1%	40µM*	-26%	-24%
Cc1ccc(S(=O)(=O)/N=C2\C=C(Nc3cccc(C(=O)O)c3)C(=O)c3ccccc32)cc1	0.25µM*	-12%	?	5%
CCc1c(C)sc2c1CCN(C(=O)Nc1ccc(F)c(Cl)c1)C2c1ccc(F)cc1 (stereo not drawn)	.	40µM*	-19%	-2%
CCN(Cc1ccccc1)S(=O)(=O)c1ccc(C(=O)N2CCN(c3nc4ccccc4s3)CC2)cc1	4%	10µM*	-22%	-23%
Cc1cc(C)c(C(=O)NCc2nc(-c3cccc(NC(=O)C4CCCN(C)C4)c3)oc2C)[nH]1 (stereo not drawn)	.	-6%	-15%	-8%
COc1cc(OC)c(C(=O)/C=C/c2ccccc2)c(O)c1O	10%	25µM*	?	?
Cc1cccc2c(Nc3ccc4c(c3)OCO4)nc(CN3CCC(N4CCCCC4)CC3)nc12	.	-12%	i	-12%
NC(N)=NCCC[C@H](NC(=O)[C@@H](N)Cc1ccc(O)cc1)C(=O)O	.	-5%[6.7 µM]	-9%[3.33 µM]	-4%[3.33 µM]
CCN1CCN(c2ccc(NC(=O)c3ccc([N+](=O)[O-])o3)cc2Cl)CC1	-20%	44%	11µM*	?
SMILES	FBPA Giardia inh	FMDV antiviral	Vaccinia mCherry	VACV Venus inh
COC(=O)c1sc(NC(=O)c2cc(-c3ccccc3)nc3ccccc23)c(C#N)c1C	1.4µM*	3.2µM*	16µM*	?
COc1ccccc1NC(=O)COc1ccc(-c2nn(C)c(=O)c3ccccc23)cc1	.	18µM*	?	?
CC(=O)Nc1ccc(NC2=C(Cl)C(=O)c3ccccc3C2=O)cc1	?	28µM*	?	?
Nc1ccc[n+](CC(=O)c2ccc(F)cc2)c1	.	.	34%	310%
O=C(NCCN1Cc2ccccc2OC(c2ccsc2)C1)c1cncs1 (stereo not drawn)	.	-6%	-11%	-5%
CCCOC(=O)c1ccc(OCC(O)CN2CCN(C(=O)c3ccccc3)CC2)cc1 (stereo not drawn)	-2%	0%	.	-28%
COc1cccc(/C=N/Nc2ncccc2[N+](=O)[O-])c1OC	-3%	7.1µM*	-26%	-24%
Cc1ccc(S(=O)(=O)/N=C2\C=C(Nc3ccc(O)cc3)C(=O)c3ccccc32)cc1	.	10µM*	5µM*	2.2µM*
O=C(O)c1cc(N2N=C(C(F)(F)F)/C(=C/C=C/c3ccco3)C2=O)ccc1Cl	?	28µM*	2%	18%
COc1cc2c(cc1OC)-c1cc3cc(OC)c(OC)cc3c(=O)n1CC2	-7%	-16%	.	.
COc1cccc(C(NC(C)=O)c2ccc3cccnc3c2O)c1 (stereo not drawn)	-24%	-18%	?	?
O=C(NCc1nnc2n1CCN(Cc1cccc(Cl)c1)CC2)c1cccc(F)c1	.	-1%	-5%	0%
O=C1/C(=C/c2ccco2)CCC1C1CCCC1 (stereo not drawn)	1%	32%	-7%	-7%
CN(Cc1ccccc1)C(=S)NC(=O)c1ccc(-c2ccccc2)cc1	25%	-9%	-26%	-17%
O=C(/C(=C/c1cccnc1)n1ccnc1)c1ccc(Cl)cc1Cl	5%	?	.	.
CCOC(=O)N1CCN(Cc2ccc3c(c2)CN(C(=O)c2cc(-c4ccccc4)on2)CCO3)CC1	.	28µM*	-24%	-19%
CS(=O)(=O)c1ncc(Cl)c(C(=O)N(Cc2ccc(Cl)cc2)Cc2ccco2)n1	.	?	?	16µM*
O=C(NCc1cccc(Cl)c1)c1cccc(OC2CCN(C(=O)C3CC3)CC2)c1	.	16µM*	?	-24%
COC(=O)c1ccc(CN2CCOc3ccc(C(O)c4cccnc4)cc3C2)cc1 (stereo not drawn)	.	-26%	-18%	-8%
COc1cc2c(NC3CCN(C)CC3)nc(N3CCCN(C)CC3)nc2cc1OCCCCN(C)C	.	.	?	10µM*
CCOc1ccc(-c2cc(C(=O)Nc3ccc(C)c(NS(C)(=O)=O)c3)[nH]n2)c(C)c1	.	?	11µM*	?
COc1ccc(C2=CC(c3c(C)nn(-c4ccccc4)c3Cl)n3nnnc3N2)cc1OC (stereo not drawn)	-21%	18µM*	.	?
CC(C)C(NC(=O)c1ccoc1)c1nnc2n1CCN(Cc1ccc3c(c1)Cc1ccccc1-3)CC2 (stereo not drawn)	.	-12%	-7%	-3%
COc1ccccc1NC(=O)c1ccc(NC(=O)COC(=O)C2(C)CC2(Cl)Cl)cc1 (stereo not drawn)	-6%	35µM*	-26%	-17%
CCCCN(CC)CCNC(=S)Nc1ccc2nc(N3CCN(C)CC3)cc(C)c2c1	-8%	-11%	13µM*	?
SMILES	FBPA Giardia inh	FMDV antiviral	Vaccinia mCherry	VACV Venus inh
Cc1ccc(CNc2ncnc3nc[nH]c23)cc1	.	.	-1%	-13%
Fc1ccc(CN2CCc3nc(N4CCN(c5ccccc5F)CC4)ncc3C2)c(F)c1	.	?	-22%	-27%
Cc1cc(-c2ccnc(-n3ncc(C(=O)N(C)CC(O)c4ccccc4)c3C)n2)c(C)s1 (stereo not drawn)	.	36%	-10%	5%
Cc1nc(C#N)nc(Oc2ccccc2)c1Cl	.	.	-27%	-19%
COc1cccc(-c2cc(C(F)(F)F)n3ncc(C(=O)NCC4CCCO4)c3n2)c1 (stereo not drawn)	1%	28µM*	.	.
N=c1n(CCO)c2ccccc2n1CCOc1ccc(Cl)cc1Cl	0%	28µM*	?	11µM*
CCCCN(CCCC)c1ccc(/C=C2\C=Cc3ccccc32)cc1	.	.	26%	10%
O=C(Nc1nc2ccccc2[nH]1)c1ccc(OC(F)F)cc1	21%	13µM*	-17%	-23%
CCC[C@H]1NC(=O)[C@H](C)N(C)C(=O)C(C)(C)C(=O)C(C)NC(=O)[C@H](Cc2ccc(OC)cc2)N(C)C(=O)[C@H](C(C)C)N(C)C(=O)CNC(=O)[C@H](CC(C)C)N(C)C(=O)CNC(=O)[C@H]([C@@H](C)CC)OC(=O)[C@H]1C (stereo partly drawn)	.	0%	?	0.32µM*
CCOc1cc(CNCCO)cc(Br)c1OCc1ccc(Cl)cc1Cl	15%	?	.	13µM*
